High-throughput results (PubChem)
Compounds with a hit are over-represented: about 8.7% of the library has one in this group of screens.
Pf growth 48h: Primary qHTS for delayed death inhibitors of the malarial parasite plastid, 48 hour incubation | actives 5.9% (n = 310,000) | P. falciparum luciferase growth in erythrocytes, 48 h | AID 504832, 2011 | Potency, µM (series often up to 28.7 µM), for inactives: top-dose activity change, negative = inhibition, actives largely listed as inhibitors
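Here the parasites carry a stable luciferase gene and grow inside erythrocytes in Albumax-based RPMI medium with compound for one erythrocytic cycle. Activity is scored as loss of luminescent signal.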
VACV mCherry inh: qHTS for Stage-Specific Inhibitors of Vaccinia Orthopoxvirus: mCherry Reporter Primary qHTS; Potency, µM (series often up to 36.5 µM), inactives show top-dose activity change, negative = inhibition, most hits filed as inhibitors; actives 0.63% (n = 310,000); Vaccinia virus mCherry reporter infection, fluorescence; calls by dose curve; tested in A549 cells; also: nearly all actives have a fitted effect of over 35% in size
Pf growth 96h: Primary qHTS for delayed death inhibitors of the malarial parasite plastid, 96 hour incubation; P. falciparum luciferase reporter growth, 96 h; Potency, µM (series often up to 28.7 µM), for the others: at the top dose activity change, negative = inhibition, usual class: inhibitors; actives 6.9% (n = 320,000)
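Luminescence readout: decreased luciferase signal marks inhibited growth of reporter-expressing P. falciparum in infected red cells (2% hematocrit, 0.05% parasitemia final), exposed to compound two generations (96 h, 37 C, 5% CO2).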
AMA1-RON2 inh: qHTS for Inhibitors of AMA1-RON; Towards Development of Antimalarial Drug Lead: Primary Screen; Plasmodium falciparum AMA1 (3D7) - RON2 peptide interaction; AlphaScreen AMA1-biotinylated RON2 peptide binding; Potency, µM (top dose mostly 58.2 µM), for inactives: top-dose activity change, negative = inhibition, usual class: inhibitors; actives 0.2% (n = 360,000);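 also: 0% = vehicle wells and -100% = peptide control; nearly all actives have a fitted effect of over 45% in size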
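AMA1 (3D7) with his tag at 25 nM final met compounds first, then biotinylated RON2 peptide at 25 nM; detection used donor plus acceptor beads, 10 µg/mL apiece, read by AlphaScreen after 30 min at room temperature.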
Vaccinia Venus: qHTS for Stage-Specific Inhibitors of Vaccinia Orthopoxvirus: Venus Reporter Primary qHTS; Vaccinia virus Venus reporter expression, fluorescence; Potency, µM (top dose mostly 36.5 µM), for inactives: top-dose activity change, negative = inhibition, actives largely listed as inhibitors; actives 0.46% (n = 330,000); AID 720580, 2013; calls by dose curve; tested in A549 cells; also: nearly all actives have a fitted effect of over 30% in size
* = called active by the depositor; i = inactive; ? = inconclusive; . = no result given; [ ] = another dose, or the depositor's remark. Unless noted, calls follow the shape of the dose curve; as a rule, active = well fitted curve in the direction sought with a large enough effect; inconclusive = small, poorly fitted or top-dose-only effect, or another doubt; inactive = no such curve, though single readings can be large; an effect the other way counts as inactive or inconclusive. Unless noted, % is scaled to controls: 0 for no effect and ±100 for the full control effect; potency is read from the fitted curve at half-maximal effect.

SMILES	Pf growth 48h	VACV mCherry inh	Pf growth 96h	AMA1-RON2 inh	Vaccinia Venus
Cc1ccc(-n2ncc(C(=O)N3CCCCC3)c2C2CCN(C(=O)OC(C)(C)C)CC2)c(C)c1	.	-4%	.	.	-5%
Cc1ccc(-c2nc(CS(=O)CC(=O)NC3CCCC(C)C3C)c(C)o2)cc1 (centres undefined)	21%	?	-11%	-7%	?
O=C1CCSc2ccc(S(=O)(=O)Nc3ccc(Cl)c(C(F)(F)F)c3)cc2N1	.	-4%	.	.	0%
CC(C)CCNC(=O)c1cnn2c(C(F)(F)F)cc(-c3ccco3)nc12	?	.	9.3µM*	53%	.
C/C(CC(C)(C)C1CCCCC1)=N\NC(N)=S	.	11µM*	2.9µM*	-1%	18µM*
CCN1CCN(c2c(S(=O)(=O)c3ccccc3)cnc3ccc(Cl)cc23)CC1	.	-11%	.	.	-5%
CSc1nc(SCC(=O)O)c2c3c(sc2n1)COC(C)(C)C3	27%	.	?	-2%	.
CCOC(=O)[C@H]1[C@H]2COc3ccc(Br)cc3[C@@H]2N2C(=O)CN(Cc3ccccc3)C(=O)[C@@]12C	?	i	?	-5%	-22%
CCOc1ccc2nc(NC(=O)C3CCCN(S(=O)(=O)c4cccs4)C3)sc2c1 (centres undefined)	15µM*	.	-14%	-20%	?
CCN1CCN(c2ccc(S(=O)(=O)N3CCCCC3)cc2NC(=O)/C=C/c2ccc(OC)c(OC)c2)CC1	6.6µM*	-10%	6.6µM*	-9%	-22%
CC(C)Nc1nc(-c2cccnc2)nc(-c2ccccc2)c1C#N	8.3µM*	.	?	-4%	.
CCOC(=O)c1ccc(NC(=O)CS(=O)(=O)Cc2nc(-c3ccc(C)cc3)oc2C)cc1	.	-20%	.	.	-20%
CC[C@@H](C)C(NC(=O)OC(C)(C)C)c1cn([C@@H](CCCCNC(=O)OC(C)(C)C)C(=O)N2CCN(C(=O)OC(C)(C)C)CC2)nn1 (some centres undefined)	?	i	4.1µM*	3%	-28%
COc1ccc(CN2CC(=O)N(c3ccc(C)cc3)C2=S)cc1OC	?	-15%	0%	-12%	-12%
COc1ccc(CCNC(=O)CN(c2ccc(C)cc2)S(=O)(=O)c2ccc(OC)cc2)cc1	.	3%	.	.	-3%
COc1ccc2nc(N/C(N)=N/C(=S)Nc3ccc(C)c(C)c3)nc(C)c2c1	2%	.	?	.	.
CC1C(=O)CCN(C(C)(C)C)C1C (centres undefined)	?	.	8.3µM*	5%	-11%
CCN(c1ccccc1)S(=O)(=O)c1ccc(NC(=O)c2cc(=O)c3ccc(C)c(C)c3o2)cc1	.	?	.	.	-25%
CC(C)c1ccc(S(=O)(=O)N2CCN(C(=O)CCc3nc4ccccc4c(=O)[nH]3)CC2)cc1	.	-12%	.	-5%	-16%
COc1ccc(CN2CCNC(=O)C2CC(=O)NC2CCC2)c(OC)c1 (centres undefined)	7%	-9%	15µM*	-5%	-10%
Cc1nn2c(NCCCn3ccnc3)cc(C(C)C)nc2c1-c1ccccc1	2.1µM*	i	8.3µM*	1%	-17%
O=C(Cn1nnc2ccccc21)Nc1ccccc1[N+](=O)[O-]	-15%	-14%	44%	40%	-13%
CCOC(=O)C1=C(c2ccccc2)NC(N)=NC1c1ccc(OCc2ccc(Cl)cc2)c(OC)c1 (centres undefined)	1.5µM*	.	1.7µM*	-19%	.
CCc1cccc(OCC(=O)Nc2ccccc2N2CCCC2)c1	?	-14%	?	-24%	-10%
Cc1[nH]c2ccccc2c1/C=C/c1c(C)[nH]c2ccccc12	.	-14%	.	.	-21%
CC(=O)N1CCc2c(sc(NC(=O)C3COc4ccccc4O3)c2C(N)=O)C1 (centres undefined)	2%	-24%	12µM*	13%	-23%
